Among the targets are RELARELA (p65 homodimer) (Homo sapiens, UniProt Q04206 1-307); p50p50 homodimer (Homo sapiens, UniProt P19838 7-356); RELB subunit;p50 subunit (Homo sapiens;Homo sapiens, UniProt Q01201;P19838 120-401;7-356).
Test in all cases: protein binding microarray; high values mean tight binding
Conditions in all cases: dsDNA, one strand shown

A further assay has as its target T1, p52p52 homodimer (Homo sapiens, UniProt Q00653 4-332).
T1 sequence: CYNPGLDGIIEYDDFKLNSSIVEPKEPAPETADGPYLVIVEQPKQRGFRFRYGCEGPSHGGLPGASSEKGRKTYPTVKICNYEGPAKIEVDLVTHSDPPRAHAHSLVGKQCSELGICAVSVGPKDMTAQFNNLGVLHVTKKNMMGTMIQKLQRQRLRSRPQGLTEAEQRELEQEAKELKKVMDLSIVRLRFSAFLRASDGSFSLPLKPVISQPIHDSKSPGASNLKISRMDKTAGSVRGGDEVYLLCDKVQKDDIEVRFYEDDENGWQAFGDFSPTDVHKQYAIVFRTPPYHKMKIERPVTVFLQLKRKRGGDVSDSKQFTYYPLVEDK

Assay [1] deals with RELA (p65) subunit of heterodimer;p50 subunit (Homo sapiens;Homo sapiens, UniProt Q04206;P19838 1-307;7-356).
The target in assay [2] is RELA (p65) subunit of heterodimer;p52 subunit (Homo sapiens;Homo sapiens, UniProt Q04206;Q00653 1-307;4-332).
The target in the next assay is T2, RELB subunit;p52 subunit (Homo sapiens;Homo sapiens, UniProt Q01201;Q00653 120-401;4-332).
T2 sequence 1: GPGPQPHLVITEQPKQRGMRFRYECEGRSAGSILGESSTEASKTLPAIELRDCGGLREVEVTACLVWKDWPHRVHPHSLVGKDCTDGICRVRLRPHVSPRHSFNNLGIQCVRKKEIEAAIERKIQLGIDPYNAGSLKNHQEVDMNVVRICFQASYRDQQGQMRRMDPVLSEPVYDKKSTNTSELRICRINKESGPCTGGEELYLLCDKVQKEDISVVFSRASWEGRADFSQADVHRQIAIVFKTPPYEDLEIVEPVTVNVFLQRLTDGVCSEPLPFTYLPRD
T2 sequence 2: T1 sequence

For assay [3], the target named is C-Rel subunit;p50 subunit (Homo sapiens;Homo sapiens, UniProt Q04864;P19838 1-285;7-356).
Assay [4] addresses T3, C-Rel subunit;p52 subunit (Homo sapiens;Homo sapiens, UniProt Q04864;Q00653 1-285;4-332).
T3 sequence 1: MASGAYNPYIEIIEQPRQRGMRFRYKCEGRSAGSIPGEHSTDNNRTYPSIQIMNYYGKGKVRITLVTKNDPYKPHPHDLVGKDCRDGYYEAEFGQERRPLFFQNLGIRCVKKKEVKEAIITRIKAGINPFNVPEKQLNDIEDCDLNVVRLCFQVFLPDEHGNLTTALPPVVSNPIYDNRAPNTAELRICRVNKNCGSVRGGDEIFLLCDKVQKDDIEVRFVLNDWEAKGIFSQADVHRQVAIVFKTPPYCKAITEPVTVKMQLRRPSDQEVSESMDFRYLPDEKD
T3 sequence 2: T1 sequence

RELA (p65) subunit of heterodimer;p50 subunit, sequence (Q04206 1-307, chain 1 of 2): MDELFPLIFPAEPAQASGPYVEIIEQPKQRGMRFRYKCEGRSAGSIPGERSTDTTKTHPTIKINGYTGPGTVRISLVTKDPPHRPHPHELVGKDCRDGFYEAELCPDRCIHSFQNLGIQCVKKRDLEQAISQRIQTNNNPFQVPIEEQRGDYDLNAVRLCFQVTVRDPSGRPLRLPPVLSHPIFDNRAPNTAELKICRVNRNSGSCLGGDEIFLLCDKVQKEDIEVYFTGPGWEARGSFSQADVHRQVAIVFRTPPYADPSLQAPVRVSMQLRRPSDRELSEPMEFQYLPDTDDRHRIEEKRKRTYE
RELA (p65) subunit of heterodimer;p50 subunit, sequence (P19838 7-356, chain 2 of 2): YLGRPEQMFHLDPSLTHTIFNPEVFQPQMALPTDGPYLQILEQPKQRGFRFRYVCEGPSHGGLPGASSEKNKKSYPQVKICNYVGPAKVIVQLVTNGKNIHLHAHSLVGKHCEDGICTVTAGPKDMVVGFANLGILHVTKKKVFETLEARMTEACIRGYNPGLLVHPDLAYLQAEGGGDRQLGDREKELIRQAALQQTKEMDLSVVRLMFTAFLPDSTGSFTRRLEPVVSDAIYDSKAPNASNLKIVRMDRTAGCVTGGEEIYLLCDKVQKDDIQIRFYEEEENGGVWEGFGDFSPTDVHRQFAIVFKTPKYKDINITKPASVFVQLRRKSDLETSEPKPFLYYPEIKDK
RELARELA (p65 homodimer), sequence (Q04206 1-307): as the sequence (Q04206 1-307, chain 1 of 2) above
p50p50 homodimer, sequence (P19838 7-356): as the sequence (P19838 7-356, chain 2 of 2) above

With CGATTGTCCCT, the binding signal with RELARELA (p65 homodimer) was determined as 0.353 z-score; with p50p50 homodimer, 1.16 z-score; with p52p52 homodimer, 1.18 z-score; in [1] it was 0.871 z-score; in assay [2], 0.943 z-score; with RELB subunit;p50 subunit, 1.29 z-score. Besides, the binding signal is 1.27 z-score with RELB subunit;p52 subunit, 0.77 z-score in assay [3] and 0.66 z-score in assay [4].

GAGGTTCTCCC: the binding signal was 0.0177 z-score in the assay with RELARELA (p65 homodimer); 0.0309 z-score with p50p50 homodimer; -0.068 z-score with p52p52 homodimer; -0.00394 z-score in assay [1]; -0.121 z-score in assay [2]; 0.333 z-score with RELB subunit;p50 subunit. The binding signal with RELB subunit;p52 subunit was 0.107 z-score; in [3] it was -0.166 z-score; in assay [4], -0.0434 z-score.

For GGGGGAACCCC, the binding signal in the assay with RELARELA (p65 homodimer) amounted to 2.66 z-score; in the assay with p50p50 homodimer, 1.15 z-score; with p52p52 homodimer, 3.25 z-score; in assay [1], 2.25 z-score; in [2] it was 3.23 z-score; with RELB subunit;p50 subunit, 2.62 z-score. Further, the binding signal came out at 2.86 z-score in the assay with RELB subunit;p52 subunit, 2.58 z-score in assay [3] and 3.54 z-score in assay [4].

Regarding GGATACCCCCC, the binding signal with RELARELA (p65 homodimer) was 0.633 z-score; in the assay with p50p50 homodimer, 1.23 z-score; with p52p52 homodimer, 1.22 z-score; in assay [1] it was 1.77 z-score; in assay [2], 1.48 z-score; with RELB subunit;p50 subunit, 1.06 z-score. The binding signal was 1.52 z-score with RELB subunit;p52 subunit, 1.14 z-score in assay [3] and 1.54 z-score in assay [4].

CGGGGTCTCCT: the binding signal was -0.0145 z-score in the assay with RELARELA (p65 homodimer); 0.0717 z-score in the assay with p50p50 homodimer; 0.00961 z-score with p52p52 homodimer; -0.308 z-score in assay [1]; -0.191 z-score in [2]; -0.332 z-score with RELB subunit;p50 subunit. Also, the binding signal with RELB subunit;p52 subunit is -0.207 z-score; in [3] it was -0.336 z-score; in assay [4] it was 0.0688 z-score.

With GAAGACCTCCT, the binding signal with RELARELA (p65 homodimer) was -0.649 z-score; in the assay with p50p50 homodimer, -2.61 z-score; with p52p52 homodimer, -0.857 z-score; in [1], -0.905 z-score; in assay [2], -0.909 z-score; with RELB subunit;p50 subunit, -1.23 z-score. Besides, the figures for the binding signal (with RELB subunit;p52 subunit; in assay [3]; in assay [4]) were -0.869 z-score, -1.61 z-score and -0.944 z-score, respectively.

Consider GAAGAGCCCCT, for which the binding signal is -0.596 z-score in the assay with RELARELA (p65 homodimer); 1 z-score in the assay with p50p50 homodimer; 0.626 z-score in the assay with p52p52 homodimer; 0.604 z-score in [1]; 0.773 z-score in assay [2]; 0.554 z-score with RELB subunit;p50 subunit. The binding signal in the assay with RELB subunit;p52 subunit worked out at 0.833 z-score; in assay [3], 0.202 z-score; in assay [4], 0.429 z-score.

AAGTGAACCCT: the binding signal with RELARELA (p65 homodimer) is -0.647 z-score; in the assay with p50p50 homodimer, -1.09 z-score; in the assay with p52p52 homodimer it was -0.646 z-score; in assay [1], -0.987 z-score; in assay [2], -0.763 z-score; in the assay with RELB subunit;p50 subunit it was -0.923 z-score. Further, the values for the binding signal (with RELB subunit;p52 subunit; in [3]; in [4]) were -0.758 z-score, -1.27 z-score and -0.88 z-score, respectively.

Take CGGTGTACCCT: the binding signal with RELARELA (p65 homodimer) was -0.287 z-score; in the assay with p50p50 homodimer, -0.0219 z-score; with p52p52 homodimer, 0.0503 z-score; in [1] it was -0.317 z-score; in [2], -0.282 z-score; in the assay with RELB subunit;p50 subunit it was -0.0463 z-score. Also, the binding signal is -0.155 z-score with RELB subunit;p52 subunit, -0.172 z-score in [3] and -0.317 z-score in assay [4].

Take CAAGTGGCCCT: the binding signal in the assay with RELARELA (p65 homodimer) is -1.09 z-score; in the assay with p50p50 homodimer it was -1.71 z-score; in the assay with p52p52 homodimer it was -0.67 z-score; in [1], -0.961 z-score; in assay [2] it was -0.801 z-score; with RELB subunit;p50 subunit, -0.596 z-score. The binding signal in the assay with RELB subunit;p52 subunit is -0.32 z-score; in [3], -1.14 z-score; in [4], -0.793 z-score.

CGAATTCTCCT: the binding signal was -0.00416 z-score with RELARELA (p65 homodimer); -1.08 z-score with p50p50 homodimer; -0.594 z-score in the assay with p52p52 homodimer; -0.48 z-score in [1]; -0.707 z-score in assay [2]; -0.948 z-score in the assay with RELB subunit;p50 subunit. Moreover, the binding signal was -0.835 z-score with RELB subunit;p52 subunit, -0.873 z-score in assay [3] and -0.63 z-score in [4].

As for CAGGTACCCCT, the binding signal with RELARELA (p65 homodimer) was -0.0502 z-score; in the assay with p50p50 homodimer, 0.353 z-score; with p52p52 homodimer, 0.356 z-score; in [1] it was 0.304 z-score; in assay [2] it was 0.796 z-score; with RELB subunit;p50 subunit, 0.548 z-score. The values for the binding signal (with RELB subunit;p52 subunit; in assay [3]; in assay [4]) were 1.06 z-score, 0.193 z-score and 0.274 z-score, respectively.

Turning to AGGATTTCCCT, the binding signal in the assay with RELARELA (p65 homodimer) amounted to 1.99 z-score; in the assay with p50p50 homodimer it was 1.23 z-score; with p52p52 homodimer, 2.18 z-score; in assay [1], 1.44 z-score; in [2], 1.61 z-score; in the assay with RELB subunit;p50 subunit it was 1.58 z-score. In addition, the binding signal stood at 1.91 z-score with RELB subunit;p52 subunit, 1.36 z-score in assay [3] and 1.67 z-score in assay [4].

As to GGAGGGTCCCT, the binding signal with RELARELA (p65 homodimer) is -0.115 z-score; with p50p50 homodimer it was 0.371 z-score; in the assay with p52p52 homodimer it was 0.534 z-score; in [1], 0.933 z-score; in [2] it was 0.819 z-score; with RELB subunit;p50 subunit it was 0.287 z-score. Further, the values for the binding signal (with RELB subunit;p52 subunit; in [3]; in assay [4]) were 0.448 z-score, 0.496 z-score and 0.547 z-score, respectively.

On to AGGTTGCTCCC, for which the binding signal in the assay with RELARELA (p65 homodimer) was -0.396 z-score; with p50p50 homodimer, -0.987 z-score; with p52p52 homodimer it was -0.528 z-score; in assay [1], -0.584 z-score; in [2], -0.648 z-score; with RELB subunit;p50 subunit, -0.569 z-score. Further, the binding signal with RELB subunit;p52 subunit is -0.67 z-score; in assay [3], -0.696 z-score; in assay [4] it was -0.587 z-score.

The values above are taken from publication PMC3218832.
